Source: PubChem BioAssay
The list is not random: actives were taken first. Their share in the collection is about 6%.
D3 ag: qHTS of D3 Dopamine Receptor Agonist: qHTS. D(3) dopamine receptor (Homo sapiens), P35462. hit rate 0.58% among 410,000. max activation, %. D3R DiscoveRx beta-arrestin cells, luminescence, 90 min; in the data active means max activation above about 30%; further: 0% is about no effect
Target sequence (P35462 whole entry, looked up): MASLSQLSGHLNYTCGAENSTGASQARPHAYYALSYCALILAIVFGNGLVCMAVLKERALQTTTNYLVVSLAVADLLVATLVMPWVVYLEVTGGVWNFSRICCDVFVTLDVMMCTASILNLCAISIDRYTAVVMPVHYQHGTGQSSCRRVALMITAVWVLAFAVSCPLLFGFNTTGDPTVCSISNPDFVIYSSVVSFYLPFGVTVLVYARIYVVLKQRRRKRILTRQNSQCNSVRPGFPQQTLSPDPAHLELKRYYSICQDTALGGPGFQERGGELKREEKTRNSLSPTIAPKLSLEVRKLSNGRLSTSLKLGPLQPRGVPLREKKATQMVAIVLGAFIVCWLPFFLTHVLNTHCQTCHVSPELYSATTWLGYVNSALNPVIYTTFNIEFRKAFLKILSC
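Agonist mode: compounds and dopamine controls were applied to plated cells for 90 min at 37 degrees C after an overnight attachment at 1500 cells/well. Luminescent read-out followed 30 - 60 minutes at room temperature with DiscoveRx detection reagent.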
DRD3 antagonist: qHTS of D3 Dopamine Receptor Antagonist: qHTS | D(3) dopamine receptor (Homo sapiens), P35462 | D3R cells, DiscoveRx beta-arrestin luminescence, antagonist mode; active compounds read low | max response, negative = inhibition, % | hit rate 2.5% among 360,000; in the data active means max response below about -50%; inconclusive means no clear call, values can overlap the other calls; further: on the % scale 0 is the no-effect control and ±100 the full control effect
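Cells plated overnight at 1500 cells/well, then exposed to library compounds with dopamine controls for 90 minutes at 37 degrees C. DiscoveRx reagent added for 30–60 minutes at room temperature; luminescence read, quantitative HTS format.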
D1 potentiator: Potentiators of Human D1 Dopamine Receptor: qHTS | potentiation, % at 10 µM | HEK293 TREx D1 cells, calcium flux, dopamine EC20 potentiation | hit rate 0.036% among 360,000 | D(1A) dopamine receptor (Homo sapiens), P21728; in the data active means potentiation above about 30%; further: 0% is about no effect
D1 antag: Antagonist of Human D 1 Dopamine Receptor: qHTS; hit rate 3.2% among 360,000; D(1A) dopamine receptor (Homo sapiens), P21728; HEK293 TREx D1 cells, calcium flux, dopamine EC80; active compounds read low; activity change, negative = inhibition, % at 10 µM; in the data active means activity change below about -30%; further: on the % scale 0 is the no-effect control and ±100 the full control effect
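Tetracycline-induced HEK293 Trex D1 cells, force-coupled to calcium, dye-loaded; compounds added and read 180 s, then EC80 dopamine added and calcium flux tracked kinetically another 180 s.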
D1 agonist: Allosteric Agonists of the Human D1 Dopamine Receptor: qHTS; D(1A) dopamine receptor (Homo sapiens), P21728; hit rate 1% among 360,000; activation, % at 2 µM; HEK293 T-REx D1 cells, calcium flux, agonist mode; in the data active means activation above about 30%; further: 0% is about no effect
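Tetracycline-induced HEK293 TREx D1 cells, force-coupled to calcium signalling, were dye-loaded with a no-wash calcium kit. Compound was pin-added after a 10 s baseline. Fluorescence was read kinetically at 1 cycle/s for 180 s, with calcium rises flagged as agonism.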
* = called active by the depositor; ? = inconclusive; nt = no result shown.

SMILES | D3 ag | DRD3 antagonist | D1 potentiator | D1 antag | D1 agonist
COc1cc(CC(=O)Nc2ccc(Cl)c(C(F)(F)F)c2)cc(OC)c1OC | 0 | 0 | -3 | -35* | 12
O=C(CN(Cc1ccco1)C(=O)CNS(=O)(=O)c1ccc(Cl)cc1)NCc1ccco1 | -7 | 12 | -1 | -52* | 0
Cc1nnc(SCc2ccccc2CSc2nnc(C)s2)s1 | -3 | -4 | 0 | -28 | 3
Clc1ccccc1Cn1nnc2c(NCCN3CCOCC3)ncnc21 | -7 | 5 | 0 | 6 | -1
COc1ccc(COc2ccccc2C(=O)NCc2ccccc2)cc1F | 17 | 48 | -3 | -37* | 12
COc1ccc(S(=O)(=O)N(C)CC(=O)NCCN2CCOCC2)cc1C | 4 | 3 | nt | -8 | 5
CCc1cc(C(=O)OC)c(NC(=O)CN2CCN(C(=O)c3ccco3)CC2)s1 | -19 | -6 | 3 | -47* | 116*
COc1cccc2c1Oc1ncccc1N(c1ccc(C(=O)NCc3ccccc3Cl)s1)C2 | 6 | nt | -5 | 4 | 4
COC(=O)CN(c1ccccc1C)S(C)(=O)=O | 4 | 15 | -4 | -38* | 1
CN(C)c1c([N+](=O)[O-])cc2[nH]c(=O)[nH]c2c1[N+](=O)[O-] | -16 | -69* | -1 | nt | -1
COc1ccc(CNC(=S)NNC(=O)c2cc3ccccc3o2)cc1 | 1 | 2 | -6 | 3 | 0
Cc1ncoc1C(=O)Nc1ccccc1C(N)=O | 4 | -100* | -12 | -22 | -1
O=C(OCC(=O)c1ccc(Cl)cc1Cl)c1cnccn1 | -5 | -14 | -2 | -5 | 2
OCCNCCCCOc1cccc(Br)c1 | -26 | -27 | -2 | -2 | 17
O=C(CCCSc1nnnn1-c1cccc2ccccc12)c1ccc(F)cc1 | 7 | 12 | -6 | -47* | 62*
CN(Cc1ccccc1)c1cc2c(c3c1ccn3C)C1CCC2C1 (centres undefined) | 6 | -12 | nt | nt | nt
CNCCCOc1cccc(Oc2ccccc2)c1 | -16 | ? | -3 | -4 | 17
O=C(Cc1ccccc1)Nc1ccccc1N1CCOCC1 | 5 | -52* | -8 | -1 | 3
COc1cccc(CN2CCC(CO)(CC3CCCCO3)CC2)c1 (centres undefined) | -30 | -25 | -4 | 0 | 2
CCC(=O)c1ccc(OCC(O)CN2CCN(C(c3ccccc3)c3ccccc3)CC2)cc1 (centres undefined) | -62 | -88* | -4 | 12 | 2
O=C(CSc1nccn1Cc1ccc2c(c1)OCO2)Nc1ccccc1F | -25 | nt | -5 | 1 | 1
COc1cc2c(cc1OC)C(c1cc(Br)ccc1F)N(C(=O)CCl)CC2 (centres undefined) | -2 | -87* | 1 | 6 | 6
O=C(NCCc1c[nH]c2ccccc12)OCCCCOC(=O)NCCc1c[nH]c2ccccc12 | 60* | 26 | -8 | -6 | 2
Cc1cccc(NC2=C/C(=N/S(=O)(=O)c3cccs3)c3ccccc3C2=O)c1 | -15 | -93* | -2 | 3 | 6
COc1cccc(OCC(O)CN2CCc3ccccc3C2)c1 (centres undefined) | -14 | -91* | 11 | -7 | 3
SMILES | D3 ag | DRD3 antagonist | D1 potentiator | D1 antag | D1 agonist
Cc1ccc2c(c1)C(=O)CC1(CCCC1)O2 | 13 | 16 | 4 | -1 | -1
C[C@]12CC[C@@H]3c4ccc(O)cc4CC[C@H]3[C@@H]1CC[C@@H]2OP(=O)(O)O | 0 | nt | nt | nt | nt
COc1ccc(CNC(=O)c2ccc3c(c2)N(C)C(=O)C2CCCCN32)cc1OC (centres undefined) | -3 | nt | 5 | 8 | 1
O=C(Nc1ccccc1N1CCOCC1)C1=NN(c2ccccc2)C(=O)CC1 | -4 | -52* | 2 | -12 | 1
CCCCOc1ccc(C2C3CN(C(=O)OCC)CC=C3C(C#N)=C(N)C2(C#N)C#N)cc1OC (centres undefined) | 6 | 38 | 3 | 3 | 1
COc1ccccc1CCNC(=O)C(=O)NCC(c1ccco1)S(=O)(=O)c1cccs1 (centres undefined) | -8 | nt | -1 | nt | 3
Cc1ccc(NC(=O)NCc2ccccn2)c(C)c1 | 4 | 28 | -8 | -5 | -1
COC(=O)c1ccccc1NS(=O)(=O)c1ccc2c(c1)oc(=O)n2C | 3 | 2 | -22 | 5 | 3
Cc1ccc(Cl)c(OCC(=O)NCC(c2cccs2)N2CCOCC2)c1 (centres undefined) | -11 | 4 | -11 | -3 | 11
CCN1C(=O)/C(=C/C=C2\N(CC)c3cc(S(=O)(=O)N(C)C)ccc3N2c2ccccc2)SC1=S | -12 | ? | -3 | 14 | 83*
CC(CCc1ccccc1)NC(=O)CN1CCSc2ccccc21 (centres undefined) | -8 | 6 | 2 | 6 | 2
Cc1ccc(-c2nc3cccnc3s2)cc1NC(=O)C(C)C | -15 | nt | 1 | 27 | 30*
CC(C)(C)OC(=O)N[C@@H](Cc1ccccc1)c1nnc(S(=O)(=O)Cc2ccccc2)o1 | nt | nt | -12 | -48* | 5
C[C@@H]1CN([C@@H](C)CO)C(=O)c2cccc(NC(=O)Nc3ccc(F)cc3)c2O[C@@H]1CN(C)Cc1ccc(Oc2ccccc2)cc1 | -14 | -71* | nt | nt | nt
COc1ccc2cc(-c3nc4ccc(C(=O)O)cc4[nH]3)c(=O)oc2c1 | -1 | nt | -1 | 7 | 2
COc1ccc(NC(=O)c2c(C)oc3ccc(O)c(CN4CCN(C)CC4)c23)cc1Cl | -15 | nt | -1 | -8 | 8
O=C(O)c1ccccc1C(=O)Nc1ccc(Oc2cccc(C(F)(F)F)c2)nc1 | 0 | 8 | -1 | 9 | 1
CCOc1ccccc1NC(=O)c1nc(S(=O)(=O)Cc2ccccc2)ncc1Cl | -24 | -107* | -1 | -18 | 1
COc1cc(CN(C(=O)c2ccc(OC(C)C)cc2)c2ccccn2)cc(OC)c1OC | -5 | nt | 0 | -11 | 5
CSc1ccc(CNCCCSc2ncccn2)cc1 | -9 | ? | -1 | 27 | 5
O=C(COC(=O)C1CCN(S(=O)(=O)c2cccs2)CC1)Nc1ccc(F)c(F)c1F | 0 | 15 | -5 | -36* | 10
CC(C)CNC(=S)NC1CC2CCCC(C1)N2Cc1cccs1 (centres undefined) | -29 | -76* | -8 | 3 | 24
Cc1nn(CCCC(=O)NCCc2ccccc2)c(=O)c2nn(-c3ccccc3)c(C)c12 | -4 | -17 | 0 | -36* | 0
CCOc1ccc(-c2nonc2NC(=O)c2oc3ccc(Cl)cc3c2C)cc1 | -9 | nt | 3 | -32* | 1
